The values that follow come from PubChem BioAssay.

Values joined by “and” are separate entries in the source; they are usually repeats but may differ in a detail not shown here. Equal values may be shown once. Records with an inconclusive call do not appear. Active and inactive are the calls of the source. Rule as the data show it, unless noted: active = inhibition above about 80%; inactive = the rest.

A short description of assay [1]: growth inhibition, single agents and combos, LFS_MB_1R, cell-based, cisplatin or BGB combos, synergistic combos for chromothripsis tumors (AID 1671452).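 Also: cells exposed for 96 hours before readout.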 As to conditions: LFS_MB_1R medulloblastoma cells, stronger effect = higher value.
Assay [2] in a line: growth inhibition, single agents and combos, CRL2098, cell-based, BGB or cisplatin IC20 combos, synergistic combos for chromothripsis tumors (AID 1671454).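 Also: cells exposed for 96 h before readout; 0% = vehicle DMSO and 100% = killing by high DMSO.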 As to conditions: CRL2098 osteosarcoma cells, drug combinations, stronger effect = higher value.
The nature of assay [3]: growth inhibition, single agents and combos, HD-MB03, cell-based, BGB or cisplatin IC20 combos, synergistic combos for chromothripsis tumors (AID 1671455; in the data active = inhibition above about 83%;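 also: 0% = vehicle DMSO and 100% = high DMSO as cytotoxic control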). The settings on record: HD-MB03 medulloblastoma cells, stronger effect = higher value.
A short description of assay [4]: growth inhibition, single agents and combos, UWB1.289, cell-based, BGB or cisplatin combos, synergistic combos for chromothripsis tumors (AID 1671456).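 Also: cells exposed to compound for four days; 0% = vehicle DMSO and 100% = killing by high DMSO.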 The settings on record: UWB1.289 ovarian carcinoma cells, stronger effect = higher value.
Assay [5] is described as follows: growth inhibition, single agents and combos, LFS_MB_2R, cell-based, cisplatin combos, synergistic combos for chromothripsis tumors (AID 1671457).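 Also: cells exposed to compound for four days before readout.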 The settings on record: LFS_MB_2R medulloblastoma cells, stronger effect = higher value.
Assay [6] in a line: UWB1.289_BRCA1 ovarian cancer growth, cell-based, BGB or cisplatin combinations (AID 1671459). The settings on record: UWB1.289 BRCA1 ovarian carcinoma, drug combinations, stronger effect = higher value.
The nature of assay [7]: drug combination toxicity in non-malignant astrocytes – cell-based, BGB or cisplatin IC20 combos, cytotoxicity control for chromothriptic childhood tumor combination screen (AID 1671460).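 Also: cells exposed to compounds for 96 hours before viability readout; 0% = vehicle and 100% = killing control.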 The settings on record: Human astrocytes, viability inhibition, drug combinations, at 0.5 µM, stronger effect = higher value.
A short description of assay [8]: viability loss in pontine glioma line – cell-based, SU-DIPG-XVII, MIPE5.0, CellTiter-Glo, qHTS, dose response (AID 1347060; cut-off not given, nearly all actives have AC50 up to about 26 µM;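 as to AC50: cells exposed to compound for 48 hours before viability readout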). The settings on record: CellTiter-Glo ATP luminescence. Background: In ATP-based viability assays light output follows the ATP content of the culture.
A short description of assay [9]: liver-stage malaria parasite load reduction – cell-based, known kinase inhibitor set, luminescence, hepatoma host viability (AID 624392; call rule not given here;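 also: infected cells incubated roughly two days before readout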). As to conditions: Plasmodium liver stage in hepatoma cells, luciferase luminescence, concentration not given here; liver cell % of control: measured here: host liver cell viability; parasite % of control: stronger effect = lower value.
Assay [10] deals with Hepatitis C virus NS3 helicase. As to the kind of experiment: blockers of NS3h binding to ssDNA – biochemical, fluorescence polarization, LOPAC1280 library, primary screen (AID 687035; in the data active = inhibition above about 37%). The settings on record: Purified HCV NS3 helicase, Cy5-dT15 ssDNA binding fluorescence polarization; stronger effect = higher value; concentration not given here. In general terms: Polarisation of emitted light reports the rotation of a fluorescent probe.

Assay [11] is described as follows: compounds altering Cy5-DNA-NS3h complex signal – biochemical, LOPAC1280, artefact control for HCV NS3 helicase inhibitor project (AID 687037; call rule not given here). The settings on record: Cy5-DNA-NS3h complex fluorescence interference counterscreen.
The nature of assay [12]: blockers of cellular phospholipid synthesis – cell-based, LOPAC library, screen 4, primary screen (AID 1347384; call rule not given here). The settings on record: animal cells, phospholipid biosynthesis inhibition screen; at 10 µM.
A short description of assay [13]: galactose survival enhancers in mitochondrial complex I cybrids – cell-based, galactose medium, ATP luminescence, primary screen (AID 1645843;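 active = z-score of at least 1.8 in each of two replicates, scored against plate mean and spread of sample wells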;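 also: positive z means more ATP and so rescue of galactose-driven cybrid death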). As to conditions: complex I mutant cybrid cells, 72 h, stronger effect = higher value.
Assay [14] is described as follows: P. berghei load reduction in hepatocytes – cell-based, HepG2, luciferase luminescence, HepG2 viability, primary screen (AID 624349; in the data active = parasite load remaining mostly below about 12%, no sharp cut-off; inactive = mostly above about 10%;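 also: 100% = mean of DMSO negative control wells on the same plate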). The settings on record: P. berghei liver stage in HepG2, luciferase luminescence, concentration not given here; parasite load remaining: stronger effect = lower value; viability: measured here: HepG2 viability without parasites.
The target of assay [15] is NAD(+) hydrolase SARM1 (Homo sapiens) (UniProt Q6SZW1). Put plainly: blocking NAD cleavage by SARM1 SAM-TIR – cell lysate, NAD-Glo luminescence (AID 1508614;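 active = compound whose remaining NAD level is above about 45 nM, limit read from the data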;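 also: higher remaining NAD means stronger inhibition of SARM1 NADase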). The settings on record: SAM-TIR HEK293T lysate NADase, at 1 µM, stronger effect = higher value.
Assay [16] has as its target Mitogen-activated protein kinase 7 (Homo sapiens) (UniProt Q13164). As to the kind of experiment: Gal4-ERK5 driven luciferase induction – cell-based, HTS, primary screen (AID 1508626;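 active = luciferase signal above three times the same-plate solvent-only control wells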;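 also: luciferase driven by Gal4-ERK5 fusion binding five Gal4 sites before minimal TATA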). As to conditions: HeLa Gal4-ERK5 transactivation, 18 h, at 5 µM, stronger effect = higher value.
A short description of assay [17]: compounds altering circadian rhythm period length – cell-based, LOPAC library, luminescence reporter (AID 2774; call rule not given here;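 also: values are relative to mean of DMSO wells on each plate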). The settings on record: circadian reporter cells, at 7 µM, actives lie on both sides.
[18] abbreviates: measured here: combination with BGB IC40, at 0.05 µM.
Setting [19] is: measured here: combination with cisplatin, at 0.5 µM.
Where [20] appears, read: measured here: combination with cisplatin, at 5 µM.
[21] abbreviates: measured here: combination with BGB at IC20, at 0.5 µM.
Setting [22] is: measured here: combination with cisplatin at IC20, at 0.5 µM.
Setting [23] is: measured here: combo with BGB at IC20, at 0.5 µM.
The mark [24] stands for this setting: measured here: combo with cisplatin at IC20, at 0.5 µM.
[25] abbreviates: measured here: inhibition with BGB combination, at 0.05 µM.
[26] abbreviates: measured here: inhibition with cisplatin combination, at 0.05 µM.
[27] abbreviates: BGB combination, concentration series, at 5 µM.
The mark [28] stands for this setting: cisplatin combination, concentration series, at 5 µM.
Setting [29] is: measured here: combo with BGB IC20.
[30] abbreviates: measured here: combo with cisplatin IC20.

Sequence of NAD(+) hydrolase SARM1 (Homo sapiens) (Q6SZW1 whole entry, looked up, the tested form may be a part): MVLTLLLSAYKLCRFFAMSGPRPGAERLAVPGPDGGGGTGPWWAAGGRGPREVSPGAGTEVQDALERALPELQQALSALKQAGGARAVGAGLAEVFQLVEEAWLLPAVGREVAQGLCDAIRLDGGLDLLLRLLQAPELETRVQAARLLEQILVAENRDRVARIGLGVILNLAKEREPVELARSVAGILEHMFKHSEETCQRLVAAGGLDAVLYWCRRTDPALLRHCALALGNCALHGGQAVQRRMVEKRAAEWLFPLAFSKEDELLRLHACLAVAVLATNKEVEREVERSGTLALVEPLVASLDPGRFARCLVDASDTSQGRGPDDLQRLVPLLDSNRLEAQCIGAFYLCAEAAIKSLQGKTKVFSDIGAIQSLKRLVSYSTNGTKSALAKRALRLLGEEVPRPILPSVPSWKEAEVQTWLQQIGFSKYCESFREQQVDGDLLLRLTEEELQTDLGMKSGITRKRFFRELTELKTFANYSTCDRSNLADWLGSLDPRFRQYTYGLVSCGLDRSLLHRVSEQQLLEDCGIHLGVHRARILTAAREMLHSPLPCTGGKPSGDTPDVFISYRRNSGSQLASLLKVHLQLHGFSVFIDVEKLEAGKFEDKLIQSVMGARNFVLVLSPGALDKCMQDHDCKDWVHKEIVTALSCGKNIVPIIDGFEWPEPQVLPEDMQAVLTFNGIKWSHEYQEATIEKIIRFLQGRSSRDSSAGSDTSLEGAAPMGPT
Sequence of Mitogen-activated protein kinase 7 (Homo sapiens) (Q13164 whole entry, looked up, the tested form may be a part): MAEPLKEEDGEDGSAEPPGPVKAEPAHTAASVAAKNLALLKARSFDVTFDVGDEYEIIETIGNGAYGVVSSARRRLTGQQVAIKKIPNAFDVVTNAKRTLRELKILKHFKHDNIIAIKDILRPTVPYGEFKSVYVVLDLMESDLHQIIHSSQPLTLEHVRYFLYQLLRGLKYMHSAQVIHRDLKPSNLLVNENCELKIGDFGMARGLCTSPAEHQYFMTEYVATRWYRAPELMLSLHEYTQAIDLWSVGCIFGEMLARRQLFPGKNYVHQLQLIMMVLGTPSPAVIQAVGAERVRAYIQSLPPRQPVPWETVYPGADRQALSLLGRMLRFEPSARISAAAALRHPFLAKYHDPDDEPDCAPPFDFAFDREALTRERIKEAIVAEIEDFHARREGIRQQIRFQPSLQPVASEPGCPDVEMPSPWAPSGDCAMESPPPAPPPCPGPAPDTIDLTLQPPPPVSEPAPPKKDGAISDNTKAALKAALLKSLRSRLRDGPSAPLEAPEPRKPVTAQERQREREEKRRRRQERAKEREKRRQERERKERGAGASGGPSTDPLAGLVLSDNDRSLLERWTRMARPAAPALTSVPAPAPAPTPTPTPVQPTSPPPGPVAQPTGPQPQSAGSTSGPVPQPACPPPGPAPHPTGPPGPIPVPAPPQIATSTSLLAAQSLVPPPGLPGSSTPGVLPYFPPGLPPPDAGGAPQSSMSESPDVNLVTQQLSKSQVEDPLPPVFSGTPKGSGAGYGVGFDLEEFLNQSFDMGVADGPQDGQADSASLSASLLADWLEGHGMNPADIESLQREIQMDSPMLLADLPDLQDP

The term inhibition denotes the relative decrease from the control value, in per cent. With `Nc1ccccc1NC(=O)c1ccc(CNC(=O)OCc2cccnc2)cc1`, the inhibition in [1] (at 0.5 µM) is 61% (inactive) and 41.3% (inactive); in assay [1] (setting [18]), -9.37% and -18.3%; in [1] (setting [19]), 79.3% and 71.8%; in [1] (setting [20]) it was 96.9% and 96.1%; in [2] (at 0.5 µM) it was 0.19% (inactive) and -6.59% (inactive); in assay [2] (setting [21]), -0.645% and -36.5%. Besides, the inhibition is 30.1% and 43.8% in assay [2] (setting [22]); 42.6% (inactive) and 20.9% (inactive) in assay [3] (at 0.5 µM); 34.7% and 26.6% in [3] (setting [23]); 87.6% and 25.8% in assay [3] (setting [24]); 18.2% (inactive) and 10.7% (inactive) in [4] (at 0.5 µM); 0.005% and -12.1% in [4] (setting [25]). Further, the inhibition was -11.8% and 3.27% in assay [4] (setting [26]); 39.2% (inactive) and 22.4% (inactive) in assay [5] (at 0.5 µM); 66.8% and 38.1% in [5] (setting [19]); 99.8% and 92.3% in [5] (setting [20]); 98.1% and 86.1% in assay [6] (setting [27]); 28.5% (inactive) and 10.5% (inactive) in [6] (at 0.5 µM). The inhibition in assay [6] (setting [28]) is 104% and 98.8%; in assay [7], 5.28% (inactive) and 8.78% (inactive); in assay [7] (setting [29]) it was 3.25% and 5.25%; in assay [7] (setting [30]), 2.55% and 12.8%.
For orientation: AC50 means the concentration at which the activity in the assay is half-maximal. In the case of `Cc1cc2c(F)c(Oc3ncnn4cc(OC[C@@H](C)O)c(C)c34)ccc2[nH]1`, the AC50 in [8] is 14.8 µM (active).
As to `CCNc1cc(NC2CCC(O)CC2)nc(Nc2ccc3c(ccn3Cc3ccccc3)c2)n1` (stereo not drawn), in assay [9], the liver cell % of control was found to be 83.4% and the parasite % of control is 33.8% (inactive).
Regarding `CC(=O)N1CCN(CCOc2ccc(C3CCN(C4=Nn5c(nnc5C(F)(F)F)CC4)CC3)cc2)CC1`, the call in [8] was inactive.
Consider `CNC(=O)[C@@H](NC(=O)[C@H](CC(C)C)[C@H](O)C(=O)NO)C(C)(C)C`, for which the AC50 in [8] is 18.6 µM (active).
With `CCc1ccc(/C=C2/SC(=S)NC2=O)cc1`, in [10], the inhibition was -3% (inactive). Moreover, the fluorescence ratio (interference) in [11] is 1 (inactive). The call in [12] was inactive. Moreover, the z-score in assay [13] was -0.65 (inactive).
A word on the viability: it is a read-out of living cells in per cent, often relative to untreated cells. For `CCOC(=O)C1=C[C@@H](OC(CC)CC)[C@H](NC(C)=O)[C@@H](N)C1`, in assay [14], the parasite load remaining is 175% (inactive) and 21.5% (inactive); the viability was 83.1% and 67.5%. For the same molecule, the remaining NAD in [15] is 10 nM (inactive). For the same molecule, in assay [16], the luciferase signal was 56 AU (inactive). Also, the z-score in [13] was 0.705 (inactive).
In the case of `CCN(CC)CCn1c(=O)c(Cc2ccc(OC)cc2)nc2ccccc21`, in [10], the inhibition is 0% (inactive). Moreover, in assay [11], the fluorescence ratio (interference) was 1 (inactive). For the same molecule, the molecule was called inactive in assay [12]. Besides, the z-score in [13] is -0.075 (inactive).
Take `COc1cc(OC)c2c(=O)[nH]c(-c3cc(C)c(OCCO)c(C)c3)nc2c1`: the result in [8] was inactive.
In the case of `c1cc(-c2cnn3cc(-c4ccc(OCCN5CCCCC5)cc4)cnc23)ccn1`, in assay [14], the parasite load remaining was 40.1% (inactive) and the viability worked out at 103%.
Turning to `c1nc2nc(Nc3ccc(N4CCOCC4)cc3)nc(NC3CCCCC3)c2[nH]1`, in assay [14], the parasite load remaining is 59.2% (inactive) and the viability was 68.1%.
Regarding `C/C(=C\C(=O)Nc1ccccc1C(=O)O)c1ccc2ccccc2c1`, the inhibition in assay [1] (at 0.5 µM) was -15% (inactive) and -22.4% (inactive); in [1] (setting [18]), -9.05% and -43.4%; in [1] (setting [19]), -18.5% and -27.8%; in assay [1] (setting [20]), -22.6% and -72.2%; in assay [2] (at 0.5 µM), -36.1% (inactive) and -95.9% (inactive); in [2] (setting [21]), -28.4% and -70.2%. The inhibition is -47.6% and -160% in assay [2] (setting [22]); -6.95% (inactive) and -18.5% (inactive) in assay [3] (at 0.5 µM); -7.43% and -31.2% in [3] (setting [23]); -10.4% and -19.6% in assay [3] (setting [24]); 9.98% (inactive) and -21.6% (inactive) in [4] (at 0.5 µM); 3.22% and -36.6% in assay [4] (setting [25]). In addition, the inhibition in [4] (setting [26]) is -9.11% and -30.4%; in assay [5] (at 0.5 µM), -3.77% (inactive) and -16.3% (inactive); in [5] (setting [19]), 1.51% and -14.7%; in assay [5] (setting [20]) it was 6.83% and -4.92%; in assay [6] (setting [27]) it was -7.61% and -2.79%; in assay [6] (at 0.5 µM), -8.12% (inactive) and -20.7% (inactive). Also, the inhibition in [6] (setting [28]) was 1.63% and -4.56%; in [7] it was -12.6% (inactive) and 0.11% (inactive); in assay [7] (setting [29]) it was -9.38% and 5.29%; in assay [7] (setting [30]), -22.2% and -3.59%.
In the case of `C[C@]12C=CC(=O)N[C@@H]1CC[C@@H]1[C@@H]2CC[C@]2(C)[C@@H](C(=O)Nc3cc(C(F)(F)F)ccc3C(F)(F)F)CC[C@@H]12`, the remaining NAD in [15] was 10 nM (inactive).
Take `CC1(C)C(=O)N(CCN2CCC(C(=O)c3ccc(F)cc3)CC2)c2ccccc21`: the period change in [17] is 0.085 h (inactive). Besides, the inhibition in [10] is -1% (inactive). Besides, in assay [11], the fluorescence ratio (interference) was 1 (inactive). For the same molecule, the molecule was called inactive in assay [12]. Besides, the z-score in assay [13] is -1.21 (inactive).
`NC(N)=Nc1nc(CSCCC(N)=NS(N)(=O)=O)cs1`: the inhibition in [10] was -3% (inactive). The fluorescence ratio (interference) in assay [11] is 1 (inactive). The call in assay [12] was inactive. Moreover, the z-score in assay [13] is 1.1 (inactive) and 1.27 (inactive).
In the case of `Nc1nc2[nH]cc(CCc3ccc(C(=O)N[C@@H](CCC(=O)O)C(=O)O)cc3)c2c(=O)[nH]1`, the remaining NAD in [15] was 10 nM (inactive).
